Compound activity deposited in PubChem BioAssay by several laboratories.
Hits are enriched below; roughly 1.5% of the tested compounds scored in any of these assays.
iPSC survival up – hiPSC single-cell survival enhancement; survival enhancement, % at 20 µM; 0.044% of 360,000 active; ATPlite luminescence; 100% = ROCK inhibitor wells, 0% = DMSO; in the data active = survival enhancement above about 18%;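 note: cells exposed to compounds for 16 hours before the ATP read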
ANO1 activ – mouse TMEM16A channel activation, primary screen; Q8BHY3; HEK293 TMEM16A/YFP-H148Q/I152L, iodide quench fluorescence; stronger effect = lower value; B-score at 10 µM; 0.3% of 340,000 active; AID 623877;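 active = fluorescence-ratio B-score plate-corrected deviation score at least 3 library SD below zero, with starting fluorescence score within 5 deviations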;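 note: channel opened by trigger with iodide after compound preincubation; score built on the fluorescence ratio of max minus min over baseline; more negative score means more quench and so TMEM16A activation or potentiation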
TMEM16A inh – inhibitors of mouse TMEM16A calcium-activated chloride channel. HEK293 TMEM16A/YFP iodide influx fluorescence, ionomycin. normalized B-score (activity score, 25-100; higher = stronger inhibition) at 10 µM. 1.2% of 310,000 active;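 active = ratio plate-corrected score three or more library SD toward inhibition, starting fluorescence score within five deviations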;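 note: score derived from kinetic fluorescence span divided by baseline fluorescence per well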
DAGLB inhibitor – blocks human DAGLB lipase activity; Q8NCG7; HEK293T DAGLB membrane lysate, EnzChek fluorogenic substrate; inhibition, % at 5.17 µM; 0.059% of 340,000 active; AID 504411; in the data active = inhibition above about 34%;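 note: 0% = enzyme with vehicle and 100% = wells lacking enzyme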
ABCB6 inh 2 – inhibitors of human ABC transporter ABCB6; Q9NP58; K562-ABCB6 porphyrin accumulation, flow cytometry, 1 h; stronger effect = lower value; fluorescence ratio to DMSO, % at 10 µM; 0.19% of 360,000 active; AID 602162;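 active = fluorescence ratio to DMSO below 75%, the collection mean minus 3 SD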;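 note: signal is porphyrin accumulated inside mitochondria; 100% equals median channel fluorescence of DMSO control wells; lower ratio means ABCB6 inhibition with less porphyrin fluorescence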
Target sequence (Q9NP58 whole entry, looked up): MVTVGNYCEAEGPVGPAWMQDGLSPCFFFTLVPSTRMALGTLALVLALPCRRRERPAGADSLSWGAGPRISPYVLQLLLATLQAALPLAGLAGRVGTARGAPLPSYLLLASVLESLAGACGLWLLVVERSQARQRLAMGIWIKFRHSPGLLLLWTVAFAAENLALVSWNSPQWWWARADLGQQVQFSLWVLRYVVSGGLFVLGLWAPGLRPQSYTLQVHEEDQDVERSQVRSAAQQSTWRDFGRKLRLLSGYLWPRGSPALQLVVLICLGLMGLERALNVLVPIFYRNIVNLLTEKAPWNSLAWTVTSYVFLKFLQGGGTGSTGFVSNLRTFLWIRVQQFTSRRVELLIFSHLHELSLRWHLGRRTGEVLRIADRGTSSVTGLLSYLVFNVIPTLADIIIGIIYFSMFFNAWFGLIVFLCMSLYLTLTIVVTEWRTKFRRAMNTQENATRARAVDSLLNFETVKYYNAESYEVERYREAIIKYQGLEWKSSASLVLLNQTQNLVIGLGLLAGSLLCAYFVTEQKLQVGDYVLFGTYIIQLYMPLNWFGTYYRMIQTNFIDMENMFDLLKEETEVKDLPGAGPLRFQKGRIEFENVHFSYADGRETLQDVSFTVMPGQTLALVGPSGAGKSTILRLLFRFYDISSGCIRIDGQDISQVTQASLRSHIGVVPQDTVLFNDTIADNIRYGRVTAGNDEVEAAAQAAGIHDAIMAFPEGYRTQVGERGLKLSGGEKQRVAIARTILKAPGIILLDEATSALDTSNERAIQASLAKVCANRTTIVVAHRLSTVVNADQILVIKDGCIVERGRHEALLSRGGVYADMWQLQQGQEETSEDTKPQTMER
Active calls of the source: *; i = inactive; · = no result given.

SMILES | iPSC survival up | ANO1 activ | TMEM16A inh | DAGLB inhibitor | ABCB6 inh 2
COc1cccc(CN(C)C(=O)c2cc(COc3ccc(-n4cncn4)cc3)on2)c1 | 0 | i | 25* | 1 | 99
COc1ccc(CNS(=O)(=O)c2ccc3c(c2)N(C(C)=O)CC(C)S3)cc1 (stereo unspecified) | 0 | i | i | -6 | 97
O=C1CS/C(=N/N=C2C3CC4CC(C3)CC2C4)N1 | 2 | i | i | -3 | 100
O=C(Nc1cccc(S(=O)(=O)NC2=NCCC2)c1)c1cc(F)c(F)c(F)c1F | 2 | i | · | 3 | 102
Cc1cc(S(=O)(=O)N2CCCOC2CNC(=O)C(=O)NCCc2ccco2)ccc1F (stereo unspecified) | 0 | i | i | 2 | 99
CC(=O)Nc1ccc(-c2sc(Nc3cccc4ccccc34)n[n+]2-c2ccccc2)cc1 | 3 | -12* | i | 3 | 102
CCOc1ccccc1NC(=O)c1ccc(C(=O)Nc2ccccc2OCC)nc1 | 0 | i | i | -1 | 98
Cn1c(=O)c2cc(NC(=O)NCc3ccc(Cl)cc3Cl)ccc2n1Cc1ccc(F)cc1 | -3 | · | · | · | 88
CC1CCN(C(=O)CSc2nnc(CNC(=O)c3ccco3)o2)CC1 | 0 | -15* | i | 1 | 93
O=C(Nc1ncc(S(=O)(=O)c2ccc([N+](=O)[O-])cc2)s1)c1cccc2ccccc12 | 4 | -5.3* | 25* | 2 | 100
O=C(C=CC=Cc1ccccc1)c1ccc([N+](=O)[O-])cc1 | -2 | · | · | -4 | 95
Cc1ccc(CN2C(=O)[C@@H]3Cc4c([nH]c5ccccc45)C(C)(C)N3C2=O)cc1 | 0 | i | i | -10 | 97
CCOc1cc(/C=C(\C#N)C(=O)Nc2cccc(C(=O)O)c2)ccc1OCc1ccccc1Cl | 0 | i | 100* | -2 | 89
COc1ccc(-c2nn(-c3ccccc3)cc2CNC[C@H]2O[C@@H](n3ccc(=O)[nH]c3=O)[C@H](O)[C@@H]2O)cc1 | -2 | · | · | · | 97
CC1CCCC(C)N1C(=O)COC(=O)c1c[nH]c2ccccc12 (stereo unspecified) | 1 | i | · | -3 | 98
COc1cc(OC)cc(C(=O)NC(C(=O)NNC(=O)CN(C)S(=O)(=O)c2ccc(C)cc2)C(C)C)c1 (stereo unspecified) | 0 | i | · | 6 | 99
S=C(S)N1CCCC1 | -1 | i | 100* | 4 | 99
Cc1ccc(N=C2C(=O)Nc3ccc(C)c(Br)c32)cc1 | 0 | i | 25* | -1 | 97
Oc1ccc(C(=S)N2CCCC2)cc1 | 1 | i | i | -1 | 97
CC1Sc2ccc(S(=O)(=O)N3CCC(C(=O)Nc4cccc(Cl)c4)CC3)cc2NC1=O (stereo unspecified) | 0 | i | 25* | -2 | 104
O=C(O)CCc1c(C(=O)O)[nH]c2ccccc12 | 0 | -16* | i | 0 | 102
COc1ccc2nc(SCC(=O)Nc3ccccc3)[nH]c2c1 | 1 | i | i | 1 | 101
CCOC(=O)C1CCN(S(=O)(=O)c2cccc(-c3cn4cc(Cl)ccc4n3)c2)CC1 | -1 | -21* | i | -3 | 90
COc1cccc(CN(C)C(=O)c2cc(-c3ccc(F)cc3)nc3ccccc23)c1 | 0 | i | 100* | -5 | 99
O=C(N/N=C/c1cn(-c2cccs2)nc1-c1ccccc1)c1ccccc1O | -1 | i | 100* | -2 | 95
SMILES | iPSC survival up | ANO1 activ | TMEM16A inh | DAGLB inhibitor | ABCB6 inh 2
O=C(Nc1cccnc1)Nc1ccccn1 | 2 | -6.4* | i | -6 | 145
C[C@H](CO)N1C[C@H](C)[C@@H](CN(C)S(=O)(=O)c2cccs2)Oc2ccc(NC(=O)Cn3cnnn3)cc2C1=O | 3 | · | · | -4 | 100
NNc1ccc([N+](=O)[O-])c2[nH][nH]c(=O)c12 | 2 | · | · | 5 | 106
CC1=NN(c2nc(-c3ccc(C)cc3)cs2)C(=O)C1N=Nc1ccc(C(N)=O)cc1 (stereo unspecified) | 6 | -16* | i | 2 | 103
CCN(CC)S(=O)(=O)c1ccc(C(C)NC(=O)C2CCCN2C(=O)c2cccs2)cc1 (stereo unspecified) | -1 | i | · | -1 | 101
Cc1nn(Cc2ccccc2Cl)c(C)c1C(=O)N(C)CC(=O)Nc1cccc(F)c1 | -1 | i | · | -1 | 98
O=C(/C(N=Nc1cccc(C(F)(F)F)c1)=C(/O)c1cccs1)C(F)(F)F | 0 | i | 100* | 11 | 95
COC(=O)[C@H]1C[C@@H](c2ccccc2)[C@H](C)C1(C)C | -2 | i | i | -3 | 97
COc1ccc(Cn2nnnc2C(c2cc3cccc(C)c3[nH]c2=O)N2CCOCC2)cc1 (stereo unspecified) | 2 | i | i | -4 | 94
C=C1C(=O)OC2C1CCC(C)=C1C(=O)C3OC3(C)C12 (stereo unspecified) | 27* | i | · | -9 | 98
COc1ccc(-c2nc3cc(C)c(Br)c(C)n3c2Cc2cccc(F)c2)cc1OC | -1 | · | · | · | 100
CC(C)(C)OC1NS(=O)(=O)OCC1NCOC(Cl)(Cl)Cl (stereo unspecified) | 0 | i | i | -2 | 96
COc1ccc(S(=O)(=O)N(Cc2cccs2)C2CCCC2)cc1 | -2 | i | 100* | -11 | 91
CC(CCc1ccccc1)NC(=O)COC(=O)c1cc(NS(=O)(=O)c2ccc(Cl)c([N+](=O)[O-])c2)ccc1O (stereo unspecified) | 3 | i | 100* | 5 | 101
NC(=O)C[C@H](N)c1cn([C@@H](CC(N)=O)C(=O)N2CCNCC2)nn1 | -4 | -10* | i | 1 | 96
O=C(Nc1cc(C(F)(F)F)cc(C(F)(F)F)c1)Nc1cnn(-c2ccc([N+](=O)[O-])cc2)c1C(F)(F)F | 0 | i | 100* | 0 | 92
CC(C)(C)c1cc[n+](-c2[nH]c(=O)sc2/C=N/N=C(\[O-])c2cccnc2)cc1 | 0 | i | i | 0 | 104
Cc1cnc(N)nc1-c1ccccc1 | -1 | · | · | -4 | 101
CCCCc1cc(=O)oc2cc(OCc3cc(OC)c(OC)c(OC)c3)c(Cl)cc12 | 23* | -4.9* | i | -2 | 103
Cc1ccc(Cl)c(NC(=O)COC(=O)c2cc[n+]([O-])cc2)c1Cl | 0 | i | · | 1 | 94
CC(=O)Oc1cc2c(C(=O)NCc3ccncc3)c(C)oc2c2ccccc12 | -1 | -21* | i | 1 | 97
C#CCOCCOCCOCCNc1nc(N2CCN(C(=O)CCCCCCCCCCNC(=O)[C@@H](CCSC)n3cc(CCO)nn3)CC2)nc(N2CCN(C(=O)CCCCCCCCCCNC(=O)[C@H](CCCN=C(N)N)n3cc(C[C@@H](C)CC)nn3)CC2)n1 | 5 | -26* | 100* | -1 | 96
CCn1cc(C(=O)NCCCN(CC(C)C)CC(C)C)c(=O)c2cc(S(=O)(=O)N(C)C3CCCCC3)ccc21 | 0 | -13* | i | 1 | 104
CC1=C(C(=O)Nc2cc(C(=O)N3CCN(c4cccc(C)c4C)CC3)ccc2C)SCCO1 | 1 | -7.1* | i | -3 | 99
Nc1ncnc2c1ncn2C1OC(CO)C2OC21 (stereo unspecified) | 0 | · | · | · | 94
